From PubChem BioAssay (NCI) come the findings set out here.

Experiment in all cases: NCI-60 one-dose screen, 48 h (100 = growth as untreated, 0 = no growth, -100 = all killed)
Holding throughout (details): 10 µM unless noted

In test [1] the test system is NCI-H23 lung.
Test [2] has as its system NCI-H226 lung.
Test [3] deals with NCI-H322M lung.
Test [4] relates to HOP-62 NSCLC.
Test [5] deals with NCI-H460 lung.
For test [6], the system named is HOP-92 NSCLC.
For test [7], the system named is NCI-H522 lung.
Test [8] deals with A549/ATCC NSCLC.
Test [9] has as its system 786-0 renal.
Test [10] deals with COLO 205 colon.
Test [11] concerns DU-145 prostate.
The test system of test [12] is K-562 leukemia.
Test [13] has as its system MALME-3M melanoma.
The test system of test [14] is MDA-MB-231 breast.
Test [15] has as its system RXF 393 renal.
Test [16] relates to SF-268 CNS.
In test [17] the test system is SF-295 CNS.
Test [18] concerns SF-539 CNS.
The test system of test [19] is UACC-257 melanoma.
In test [20] the test system is M14 melanoma.

About 83,000 compounds went through this panel and 20% of them were active in at least one assay; those are over-represented in the sample as a whole.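 Single-dose data. Exposure time 48 hours. Values below 10 considered active.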 Unmarked numbers belong to inactive results. Calls of active or inactive are those of the source.

Regarding `COc1ccc(Cc2cnc(NC(=O)c3sc4ccccc4c3Cl)s2)cc1`, the growth in [1] is 28.4%; in test [2], 49.7%; in test [3], 50.8%; in [4], 26.3%; in [5] it was 4.16% (active); in test [6] it was 79.8%. In addition, the growth was -14.2% (active) in [7]; 24.4% in test [8]; 36.7% in test [9]; 10.2% in [10]; 25% in test [11]; 7% (active) in [12]. The growth was 56.6% in test [13]; 41.9% in test [14]; 1.01% (active) in test [15]; 52.9% in test [16]; 14.9% in test [17]; -19.4% (active) in test [18]. Also, the growth in [19] is 49.8%; in test [20], 10.2%.
For the molecule `O=C1Nc2ccc(F)cc2/C1=C\c1nc(-c2ccccc2F)n2ccccc12`, the growth in test [1] was 75.9%; in test [2], 104%; in [3], 91.7%; in test [4], 94.4%; in test [5], 50.5%; in test [6], 79.8%. For the same molecule, the growth was 52.1% in test [7]; 86.1% in test [8]; 105% in test [9]; 93% in test [10]; -7.63% (active) in [11]; 102% in test [12]. The growth in [13] is 83.3%; in [14], 98.5%; in [15] it was 84.5%; in [16], 85.1%; in test [17], 104%; in test [18] it was 64.7%. Moreover, the results for the growth in [19] and in test [20] were 96.2% and 97%, respectively.
Regarding `CCOC(=O)c1ccc2c(c1)c1c(C)c3ccncc3c(C)c1n2C`, the growth in test [1] was -26.4% (active); in [2], -37.1% (active); in test [3] it was 18.1%; in test [4] it was -16.1% (active); in test [5], -5.22% (active); in [6], 1.34% (active). For the same molecule, the growth in test [7] is -52.6% (active); in test [8], 8.4% (active); in test [9], 16.7%; in [10] it was -44.7% (active); in test [11] it was 2.93% (active); in [12], 7.07% (active). Besides, the growth in test [13] was -40.9% (active); in [14] it was 2.92% (active); in [15], -62.3% (active); in [16], -7.28% (active); in [17], 1.65% (active); in test [18], -0.581% (active). The growth was -25.9% (active) in test [19] and -57.2% (active) in test [20].
In the case of `CCc1ccc(CCC(=O)Nc2ncc(Cc3ccc(Cl)cc3)s2)o1`, the growth in [1] was 54.9%; in test [2], 61.8%; in test [3], 52%; in [4] it was 30.9%; in test [5] it was 6.53% (active); in test [6], 69.8%. Moreover, the growth in test [7] is -3.33% (active); in test [8], 29.6%; in [9], 41.2%; in [10] it was 12.3%; in [11], 14.4%; in test [12], 10.9%. Moreover, the growth in test [13] was 46.4%; in test [14], 60.7%; in test [15], -12.8% (active); in test [16], 58.4%; in test [17] it was 17%; in [18], 2.47% (active). The growth in test [19] is 56.6%; in test [20] it was 8.78% (active).
Turning to `COc1cc(Nc2ncccc2NC(=O)c2cn(Cc3cccc(Oc4ccccc4)c3)nn2)cc(OC)c1`, the growth was 83.8% in test [1]; 83% in test [2]; 85.5% in test [3]; 99.7% in [4]; 102% in [5]; 98.4% in test [6]. For the same molecule, the growth in test [7] is 81%; in [8] it was 86%; in test [9], 87.2%; in test [10], 86.5%; in [11], 86.2%; in test [12], 45.4%. For the same molecule, the growth was 92.3% in [13]; 66% in test [14]; 74.6% in test [15]; 73.8% in [16]; 93.4% in test [17]; 93% in test [18]. The growth in test [19] was 104%; in test [20], 67.6%.
Consider `COc1ccc(C2=NN(C(C)=O)C(c3ccc(Oc4ccnc5cc(Cl)ccc45)c(OC)c3)C2)cc1` (stereo not given), for which the growth in test [1] was 65.9%; in test [2] it was -0.374% (active); in test [3] it was 26.7%; in test [4] it was 27.6%; in [5] it was 30.7%; in test [6] it was -1.54% (active). Besides, the growth in test [7] was 46.8%; in test [8], 44.6%; in test [9], 23.9%; in test [10], 47.7%; in test [11], 59.8%; in [12], 68.6%. Further, the growth is 52.8% in test [13]; 41.9% in [14]; 23% in test [15]; 76% in [16]; 49.5% in test [17]; 2.73% (active) in test [18]. Besides, the growth in [19] was 70.5%; in test [20], 71.8%.
`Nc1c(C(=O)Nc2ccncc2)sc2nc3c(cc12)CCCCC3`: the growth in test [1] was 61.8%; in [2] it was 72.3%; in [3], 99.9%; in test [4], 81.8%; in test [5], 81.6%; in test [6] it was 73%. Further, the growth in test [7] is 73.9%; in test [8] it was 89.5%; in test [9] it was 79.1%; in [10], 86.5%; in test [11] it was 89.2%; in [12] it was 51.8%. The growth in [13] is 90.6%; in test [14], 90.9%; in test [15], 84.2%; in test [16] it was 99.5%; in [17], 71.5%; in test [18], 73.2%. Also, the growth in [19] is 76%; in test [20], 91.9%.
For the molecule `CCOC(=O)c1c(NC(=O)c2ccc(OC)cc2)sc2c(CN(C)C)c(O)ccc12`, the growth was 90.6% in test [1]; 101% in test [2]; 89.6% in [3]; 85% in [4]; 60% in [5]; 25.3% in test [6]. Also, the growth in [7] was 75.1%; in test [8] it was 74%; in test [9], 63.4%; in [10], 55.3%; in [11], 84.3%; in [12], 24.1%. Further, the growth is -57.5% (active) in test [13]; 79.1% in test [14]; 53.6% in test [15]; 98% in test [16]; 82.3% in [17]; 68.8% in [18]. The results for the growth in test [19] and in test [20] were -58% (active) and -69.4% (active), respectively.
